Shown are actives, neighbours in structure and some others; about 4.8% of the full set was active somewhere.
Mot1-301 SUMO: SUMOylation pathway inhibition by Mot1-301 growth rescue | S. cerevisiae Mot1-301 growth rescue, ATP luminescence, 38.5C; percent above DMSO median, 100 means doubled | growth rescue, % at 18.8 µM | hit rate 1% among 320,000 | AID 2716;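 active means every valid replicate shows activation above 250% relative to neutral control wells; inactive means the rest, any valid replicate at or below 250%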;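 further: OY570 slx delta 5 strain wells were the positive control but not used for scaling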
AI-2 QS mod: modulates the Vibrio harveyi AI-2 quorum sensing system | activity change, % at 7.5 µM | AID 2094 | Vibrio harveyi JMH597 AI-2 luminescence/OD600 ratio, 9 h; stronger effect = lower value; strain lacks LuxN and CqsS sensors; 0 = neutral-control median | hit rate 0.4% among 300,000; in the data active means activity change below about -75%, passing the limit was not always enough;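 further: luminescence divided by OD600 gain over 9 h not by final OD600 alone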
ALR inh: inhibitors of human sulfhydryl oxidase ALR. purified ALR, DTT oxidation, H2O2 HRP-luminol luminescence. hit rate 3.8% among 290,000. AID 485317. P55789. inhibition, % (no concentration beside the values);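 active means mean replicate inhibition above about 79%, with every replicate also reaching it, limit read from the data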
Target sequence (P55789 whole entry, looked up): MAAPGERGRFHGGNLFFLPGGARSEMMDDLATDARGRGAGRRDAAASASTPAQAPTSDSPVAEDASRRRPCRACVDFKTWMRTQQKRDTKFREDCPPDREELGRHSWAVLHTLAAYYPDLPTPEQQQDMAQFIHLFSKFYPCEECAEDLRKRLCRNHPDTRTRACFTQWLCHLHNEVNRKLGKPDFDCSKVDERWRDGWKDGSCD
HIF act: HIF pathway transcriptional activation; U2OS HRE-luciferase reporter, luminescence; normalized: DMSO 0%, desferrioxamine 100%; activation, % at 7.5 µM (by protocol); hit rate 0.32% among 300,000; AID 1910;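 active means mean activation of at least 10% of the iron chelator positive control signal, with at least half of replicates also reaching 10%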
* hit, by the source's call; . = no result given.

SMILES	Mot1-301 SUMO	AI-2 QS mod	ALR inh	HIF act
Cc1ccc(C(=O)CCc2ccc(N)cc2)cc1	318*	-5	99*	1
Cc1ccc2cc3c(N)c(C(=O)Nc4c(C)[nH]c(=O)[nH]c4=O)sc3nc2c1	-8	34	96*	-31
CCC(=O)n1nc(-c2cccnc2)nc1NCc1ccc(OC)cc1	-5	5	13	0
COc1ccc(/C=N/NC2=NS(=O)(=O)c3ccccc32)cc1OC	-16	63	-1	0
Cc1ccc(NC(=O)CSC2=C(C#N)C(c3ccco3)CC(=O)N2)cc1 (stereo unspecified)	.	18	99*	1
O=C(Nc1cccc(NC(=O)c2ccccc2Cl)c1)c1ccc([N+](=O)[O-])o1	-33	-191*	-34	-2
Cc1ccc(CC(=O)Nc2ccc(S(=O)(=O)Nc3ncccn3)cc2)cc1	-9	-92*	-16	-3
O=[N+]([O-])c1ccc(/C=N/Nc2ccnc3cc(Cl)ccc23)o1	-9	-185*	.	1
Cc1ccc(S(=O)(=O)N/N=C/c2ccc(C(=O)O)cc2)cc1	2	12	5	0
Cc1ccc(-c2ccc(S(=O)(=O)NCc3ccco3)cc2)cc1	5	22	-6	0
CC(C(=O)Nc1sccc1C(N)=O)N1C(=O)C2CC=CCC2C1=O (stereo unspecified)	111	8	97*	.
CCOc1ccc(N(CC(=O)NCCSCc2ccco2)S(=O)(=O)c2ccc(C)cc2)cc1	4	15	-24	0
COC(=O)c1ccc(Cl)c(NC(=O)CN(c2ccc(OC)cc2)S(=O)(=O)c2ccccc2)c1	-4	-1	.	0
CCN1CCN(Cc2oc(CO)cc(=O)c2O)CC1	-10	8	-4	0
Cc1ccc(C(C(=O)NCC2CCCO2)N(C(=O)c2snc(C(N)=O)c2N)c2ccc(C)c(C)c2)o1 (stereo unspecified)	445	17	-6	2
Cc1ccccc1C(=O)N1CCC(C(=O)N(CC(C)C)c2c(N)n(Cc3ccccc3)c(=O)[nH]c2=O)CC1	336*	32	-13	0
CC1CCCC(NC(=O)CN(C)CC(=O)Nc2cccc(F)c2)C1C (stereo unspecified)	4	.	-5	.
COc1ccc(N2CCN(S(=O)(=O)CCNC(=O)C3CCCCC3)CC2)cc1	-10	30	2	-1
O=C(CSc1nc2c(c(=O)n1-c1ccc(Br)cc1)SCC2)Nc1nccs1	-5	23	99*	0
COc1ccc(NC2CCCN(C(=O)c3cccs3)C2)cc1 (stereo unspecified)	-7	27	99*	1
N#CCNC1CC(=O)N(c2ccccc2)C1=O (stereo unspecified)	7	25	.	-1
COc1ccccc1CNc1ccc(N2CCOCC2)c(C(=O)O)c1	2	21	99*	0
CCN1C(=O)C(=O)N(CC(=O)N2CCC(C)Sc3ccccc32)C1=O (stereo unspecified)	26	.	-28	.
COc1ccc(Nc2nccc(-c3cccc(N)c3)n2)cc1	4	-3	99*	-8
Cc1cccc(NC(=O)CSc2nnc(-c3ccco3)o2)c1C	-21	53	-8	0
SMILES	Mot1-301 SUMO	AI-2 QS mod	ALR inh	HIF act
Cc1ccc(C)c(NC(=O)CSc2nc(=O)n(CCN3CCOCC3)c3c2CCCC3)c1	-20	18	-1	0
c1ccc(CCCN2CCN(c3ccccc3)CC2)cc1	40	-36	86*	-1
COc1ccc2cc(S(=O)(=O)NC3CC(C)(C)NC(C)(C)C3)ccc2c1	-16	13	-3	0
CCCn1c2ccccc2c2nnc(SCCN3CCOCC3)nc21	4	7	96*	-1
COc1ccc(S(=O)(=O)N2CCC(C(=O)NCCN3CCOCC3)CC2)cc1	-13	5	-7	-1
COc1cc(/C=C2/C(=O)NN(c3cccc(C)c3)C2=O)cc([N+](=O)[O-])c1O	8	70	.	0
N#Cc1ncc(C(F)(F)F)cc1Sc1ccc(N)cc1	24	24	82*	0
Nc1sccc1C(=O)c1ccccc1	110	0	98*	0
O=C(CCSc1ccccc1)N1CCN(c2ccccc2)CC1	4	21	91*	1
